Test results taken from PubChem BioAssay (NCATS).
Values without a mark were called inactive. No rule for the calls is given here.

The compounds below were run on HIV-1 nucleocapsid protein NCp7 (binding to TG oligonucleotide) (assay: HIV Nucleocapsid (AID 346;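 also: potency is for inhibitors that block NC binding and lower polarization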)). Settings: HIV-1 NC / fluorescein-TGTGTGTG probe, fluorescence polarization.
How it was run: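 NCp7 100 nM + fluorescein TG4xF 10 nM; Hepes pH 7.5/250mM NaCl/1uM ZnCl2/0.004% PEG 20000; 1 hr RT; FP, 45 s exposure; oligo-only wells as negative control.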
Potency is read from the fitted curve at half-maximal effect.

| Structure (SMILES) | Potency [µM] |
| --- | --- |
| COCC(=O)N1CCC2(CCN(Cc3ccncc3)CC2)CC1 | > 20 |
| Fc1ccc(Nc2ccnc(-c3ccoc3)n2)cc1 | > 20 |
| O=c1c(-c2ccc(Cl)cc2)nc2cncnc2n1Cc1ccc(F)cc1 | > 20 |
| COc1ccccc1CN1CC[C@@]2(CCCN(C(=O)c3cccn3C)C2)C1 | > 20 |
| O=C(c1cc(C(F)(F)F)cc(C(F)(F)F)c1)N1CCC2(CCN(Cc3ccccc3)CC2)CC1 | > 20 |
| O=c1c(-c2cc(F)cc(F)c2)nc2cnc(N3CCNCC3)nc2n1Cc1cccs1 | > 20 |
| COc1ccc(-c2nc3cnc(N4CCNCC4)nc3n(Cc3ccc(F)cc3)c2=O)cc1 | > 20 |
| COc1ccccc1CNc1ccnc(-c2ccc(C(=O)N(C)C)cc2)n1 | > 20 |
| CC(=O)N1CCC2(CC1)CCN(c1cccc(-c3ccccc3)c1)CC2 | > 20 |
| COc1cccc(Cn2c(=O)c(-c3ccc(Cl)cc3)nc3cncnc32)c1 | > 20 |
| O=c1c(-c2ccc(F)c(F)c2)nc2cncnc2n1-c1ccccc1 | > 20 |
| Fc1ccc(Nc2ccnc(-c3ccccc3C(F)(F)F)n2)cc1 | > 20 |
| COc1cccc(Nc2ncc3ncc(=O)n(CCC#N)c3n2)c1 | > 20 |
| COc1cccc(-c2cc(NCc3ccc(OC)cc3OC)ncn2)c1 | > 20 |
| COc1ccc(-n2c(=O)c(C)nc3cnc(Oc4cccc(Cl)c4)nc32)cc1 | > 20 |
